The record followed here is PubChem BioAssay AID1347426 (Functional Genomics Laboratory (NCATS/FGL), 2020).

Screen size: about 31,000 sequences; about 1,400 (4.5%) were called active. The entries come from a sample that favours actives as a whole. Values without a mark were called inactive.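 How the source made its calls: active means median seed-adjusted z-score above 1 or below -1; inactive means the rest.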

This assay in a line: Novel Modifiers of Survival Motor Neuron (SMN) Protein: Gene Identification via Genome-wide siRNA Screen.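 Further: luminescence tracks full-length SMN protein made from the SMN2 reporter.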 The conditions noted are these: HEK293T SMN2-luciferase reporter, siRNA knockdown, 72 h; actives lie on both sides. Summed up:
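HEK293T cells stably carrying an SMN2 promoter/splicing cassette–luciferase reporter were reverse-transfected with 1 pmol siRNA per well (druggable-genome library, 3 siRNAs per gene) and grown 72 h at 37 °C. Luminescence, normalized to negative-control siRNA and log10-transformed, was scored as MAD.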
(In general: Reporter assays use an easily measured gene product as a stand-in for the process of interest.)
On to CAUCCAUUUGUCUUGCAAATT against GTF2F2, for which the median seed-adjusted z-score was -1.14 (active).
Regarding GCAGCUGCCGGAAAUGUUATT against KRT81, the median seed-adjusted z-score is -0.0955.
On to GGUGUAAAAGUGAUUAUAATT against LCLAT1, for which the median seed-adjusted z-score was 0.
Take CCGCAGUUCUAGGUCCAAUTT against ABCC2: the median seed-adjusted z-score is -0.0464.
The value for GCAACUCCAAUGUCAGUGATT against TAF9B was -0.0247.
As for GCUCUUAUGCGACAGUUUATT against PFTK2, the median seed-adjusted z-score was -1.16 (active).
The result for CUGCCUUGAUGACACCAGATT against TRIM16 reads 0.345.
On to CAGUUAAAGGUCAAGAUAATT against PI3, for which the median seed-adjusted z-score is 0.493.
For the sequence GGAGCGAGCUGGUGCAUAATT against SH3BP5, the median seed-adjusted z-score was -0.707.
As to GAUCGUUGCAAAGUUCUUATT against CPSF6, the median seed-adjusted z-score was -2.38 (active).
The result for CGGCUGGGUCUGUACCAAATT against TLX2 reads -0.182.
The result for CUACUACUUUAAUCCCUAATT against FDFT1 reads -0.143; that for GAGCGCCUCUAGAAUGUAATT against HMX1, 1.3 (active); that for AGGGAGGUGUUUAACGGCATT against HMOX1, 0.45.
The value for GGAUUUCGAUUGCAUCAUUTT against LGI1 was -0.19; that for CGACUUCAUUGUAAAGAAATT against LIPF was 0.54; that for GGGUACAACUCUUUGAAGATT against MNAT1 was -0.335.
With CGAGAAUGACUAUCUUCAATT against STK32C, the median seed-adjusted z-score is -0.311.
For the sequence CGAGAAGAGGAUUAAAGGATT against HAND1, the median seed-adjusted z-score was 0.161.
The result for GGAUUUGCCGAAUUAACAATT against RELB reads 1.16 (active); that for GGUAAAGUUUUACAGCAUUTT against MTCH2, -0.168; that for CCUCAUUGAUAACACUAAATT against GBP2, -0.263.
On to GCACCUUCCUGCUAAGAUUTT against STAT3, for which the median seed-adjusted z-score was 0.
Take CGCUGAUUUUCGAGUGUAATT against EHMT2: the median seed-adjusted z-score is 0.295.
The result for GGACCGGCCUUUUCGAAAATT against SNRNP35 reads 0.172; that for CCUGCAGAAUAACCUGAUATT against OPTC, 0.0953.
The value for GGAAUGCACCCAGAUCAAATT against TFAP2D was 0; that for GGCUUGACCUUUUUCGUCUTT against DYNC2H1 was -0.613.
Take CUAUGACCCUUACCCGUAUTT against FMOD: the median seed-adjusted z-score is -1.32 (active).
For GCUUUCAUCGGCUCCAUAATT against CARM1, the median seed-adjusted z-score was 0.317.
The value for GGAACCUGGAGAUAUCAUUTT against FUT8 was 0.464; that for GGACCUACACUUUUCUCUUTT against FAM53B was -0.00535; that for CGACCUUCAAAGUUAACAATT against CLIP1 was 0.853.
With CUAACGUAGAGGAAGCAUUTT against RAB11B, the median seed-adjusted z-score was -0.857.
The value for CUAAUGAGUUUGUCUAAUATT against PKDREJ was 0.376.
As for CAGACUUGCUUAAUAGUAATT against ZFP1, the median seed-adjusted z-score was 0.0391.
For CAGGUGCUUCGUUUCCUGATT against ARHGAP1, the median seed-adjusted z-score is -1.14 (active).
As for GUACCUGCGGGAUUACUCATT against CCT7, the median seed-adjusted z-score was -0.246.
In the case of GGAAGAACAUGACAACCAATT against IFIT1, the median seed-adjusted z-score was -0.489.
In the case of CCUGGAUUACAUCUACUUATT against EPHB6, the median seed-adjusted z-score was -0.0275.
On to GGCCUACAGCAACAAUGGATT against PCDH24, for which the median seed-adjusted z-score was 0.345.
Turning to CCGCUUCACAGGUAGUUAATT against NUP93, the median seed-adjusted z-score was 1.01 (active).
The value for GGCCUAACCAUAUGCCUAUTT against SS18 was 0.34; that for CAGUAGAUGUGGAAAAGGATT against PTK2B was 1.71 (active).
GGUGAUUCAAGAUGCCCAATT against PXMP2: the median seed-adjusted z-score is -0.444.
As to GUGUGGUACAGAACAUUUATT against GUCA1C, the median seed-adjusted z-score is -0.617.
Consider GGGUGAUCGAGGACCCAAATT against COL8A1, for which the median seed-adjusted z-score was -0.848.
The result for CAUCCUGCAGAGUAUCUAATT against EPHA5 reads -0.00876.
The value for GGAAUGCUAAGUUCCGAGATT against ARFGAP1 was 0.123; that for GCACUGUCUUUGUAUCUGATT against SFXN2 was 0.365; that for GCUGAAGGCUUAUGAGUAUTT against KCNV2 was -1.13 (active).
For the sequence GGGAAGAUAUUUGUCAGCATT against PLXNA2, the median seed-adjusted z-score was 0.308.
The result for GGAUCUGUAUCAAGCCGUUTT against APC reads 0.154; that for CUAUCACUCUGGAACUGGATT against SMC2, -0.052; that for GCAGAUAUCUGAUAGCCCUTT against PPA2, -0.497.
The value for GGAUAUCAACUUAUUAGAUTT against XPO1 was 1.12 (active); that for CCAUCUUAAACUCGCUCUATT against GPR114 was 0.805; that for GCAGCAUACAGGAAUACCATT against ATRNL1 was -0.142.
The value for GGAACUGUUUUUACAAGCATT against MKRN1 was -0.496; that for GUUCCAUCCUGAUUCAAAUTT against PIGM was 1.36 (active); that for GUGACCAUCUUGGACAUUATT against CELSR1 was -0.466.
With CCACUUCAAGAAAACUUCATT against ZSCAN22, the median seed-adjusted z-score is 0.277.
Take UGCUUGGCGACUUCAGUAATT against AKR1C2: the median seed-adjusted z-score was -0.109.
In the case of GAAUUUUGAUGUCAUACGATT against DTNB, the median seed-adjusted z-score was -0.142.
On to CAAAGAAGCUUUUUCACUATT against CALM2, for which the median seed-adjusted z-score is 0.127.
In the case of CAGUUGAUUUAAGAGGUAATT against PRPF4B, the median seed-adjusted z-score is -2.29 (active).
Regarding CCCAGAUCAUAUACUCCUATT against LYPLAL1, the median seed-adjusted z-score was -0.425.
In the case of CAUCCGUUCCAUACAUGUATT against AEBP2, the median seed-adjusted z-score was -0.212.
The value for CAUCUUGAAGUCUUAUUAATT against MYOCD was -0.121.
On to GUAUCAAUCUAGAGCACAATT against MYOZ2, for which the median seed-adjusted z-score was 0.315.
As for GCGAGUAGAUAAUAUCGAATT against MAP3K5, the median seed-adjusted z-score was -0.285.
Take GACCAAAAUUUGGAUACAATT against CTSL2: the median seed-adjusted z-score was -1.04 (active).
As for GCAUCUCAAUAUCAACAAUTT against LINGO2, the median seed-adjusted z-score was 0.123.
The result for CCCUCAUCAAGAACUUUCATT against S100A14 reads 0.0172.
In the case of GGAUGGGCAUGUUGAGAGATT against NUDT9, the median seed-adjusted z-score is 0.277.
The value for GGACCAUAACUCUUACGUATT against RBM26 was -0.967; that for GCUAGACCGACCCACCAUATT against FKBP6 was -1.12 (active); that for GGAAGAUUCAGUUAACAUUTT against NUDT3 was 0.674.
Regarding GAUCUGUGGUUGCAAACGATT against TRMT1, the median seed-adjusted z-score was -0.224.
Regarding GCAUGGAUGCUUCUAGACATT against AKAP9, the median seed-adjusted z-score was -1.22 (active).
For GGAUAAUACAGAAGCAGAATT against SAP30BP, the median seed-adjusted z-score was -0.257.
The value for GGAGAUAUUUUUGACGGAATT against ZFHX3 was 0.045; that for GGCAGUUAAUGGAACAAUUTT against MTMR7 was -0.207.
CCAACAUCUGGAACGAAUATT against KCNT2: the median seed-adjusted z-score was 0.449.
Consider GGACAUUCGUCAGAUUUAUTT against TEAD1, for which the median seed-adjusted z-score was 1.31 (active).
Consider GCAGAUCUCAUGUCCUCUATT against FPGS, for which the median seed-adjusted z-score is -0.853.
The result for CAGAGGAACUGACACCAUUTT against ETFA reads -0.0619.
Regarding ACAUUGAACGUCCCACGUATT against TUBA3E, the median seed-adjusted z-score was -0.35.
For GAUUUUAUCUCAGUACAUUTT against UCK2, the median seed-adjusted z-score was -1.51 (active).
GACUCUCUGAGGUAGAAAATT against EPN3: the median seed-adjusted z-score was 0.184.
Take GCAACAGCUCAAAAACGAATT against UAP1: the median seed-adjusted z-score was 0.0411.
With GCAGAAUACAAGAGCUUGATT against EID2, the median seed-adjusted z-score was -1.04 (active).
Regarding UGUCCACGGUUAAAAUUAUTT against CCL16, the median seed-adjusted z-score was -0.308.
Regarding CAUCAAAACUUGGAGAGCATT against FN3K, the median seed-adjusted z-score was -0.508.
For CCUGAUUUCUUGUGAUACATT against DNAJC24, the median seed-adjusted z-score is -0.0166.
On to GCAUCUCUUCUAUGCCGAATT against MATN2, for which the median seed-adjusted z-score is 0.275.
The value for CAUUAAAGGUUUACCCAAUTT against IDH1 was 0.421.
GAGGAACAGGAAUAACAUUTT against GCG: the median seed-adjusted z-score is -1.18 (active).
Take GCAUUGAAACGAAUGGGAATT against UBA5: the median seed-adjusted z-score is -0.105.
Consider GGAAAAUCAAUAUAUCACUTT against ADH6, for which the median seed-adjusted z-score was -0.132.
Turning to CACUUGCACAGAUACCCUUTT against COLEC12, the median seed-adjusted z-score is -1.04 (active).
With GAAGGAGACUAAUGAGCAATT against FGD4, the median seed-adjusted z-score was -0.0017.
As for GGAAGACUAUUGGAUAGAATT against ARHGAP18, the median seed-adjusted z-score was 0.
In the case of GGGUUUUAGUAACCUUAGATT against SUCNR1, the median seed-adjusted z-score is 0.
GGAGAGAGGUCCAGUCUGATT against BIRC7: the median seed-adjusted z-score was -1.44 (active).
The result for CCCAAUAACUCUGUCGAUATT against ATP11C reads 0.102.
Regarding UCCCGUUCCGUACGACUUATT against DHRS7C, the median seed-adjusted z-score was -0.398.
Consider GAGUGGACAUUCUAAUCAATT against RDH13, for which the median seed-adjusted z-score is 0.208.
Take GGCUCCUUAUAUGACUAUUTT against ACVR1C: the median seed-adjusted z-score is -0.0005.
